Assay outcomes from PubChem.
The list is not random: actives were taken first. Their share in the collection is about 3.5%.
FBW7 act – FBW7 E3 ligase activators, primary screen, biochemical, AlphaScreen, human; normalized activity (activation), % at 26.1 µM; F-box/WD repeat-containing protein 7 (Homo sapiens), Q969H0; AlphaScreen FBW7–phospho-cyclin E peptide binding, activator screen; 650,000 tested, 0.13% active; in the data active means normalized activity above about 1.9%;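 further: purified mutant Fbw7 with reduced substrate affinity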
MITF primary – MITF inhibitors, primary screen, biochemical, AlphaScreen, human; AlphaScreen MITF homodimerization, bead proximity signal; Microphthalmia-associated transcription factor (Homo sapiens), O75030; inhibition, % at 2.6 µM; 650,000 tested, 0.91% active; AID 1259374, 2018; in the data active means inhibition above about 50%;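 further: 0% = vehicle wells with protein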
GPR151 activ – activators of human GPR151, primary screen, cell-based, PathHunter beta-arrestin, luminescence | G-protein coupled receptor 151 (Homo sapiens), Q8TDV0 | PathHunter beta-arrestin GPR151 cells | activation, % at 11.2 µM | 650,000 tested, 1% active | AID 1508602, 2020; in the data active means activation above about 4.9%;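 further: 0% = median of compound wells and 100% = cells with positive control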
Target sequence (Q8TDV0 whole entry, looked up): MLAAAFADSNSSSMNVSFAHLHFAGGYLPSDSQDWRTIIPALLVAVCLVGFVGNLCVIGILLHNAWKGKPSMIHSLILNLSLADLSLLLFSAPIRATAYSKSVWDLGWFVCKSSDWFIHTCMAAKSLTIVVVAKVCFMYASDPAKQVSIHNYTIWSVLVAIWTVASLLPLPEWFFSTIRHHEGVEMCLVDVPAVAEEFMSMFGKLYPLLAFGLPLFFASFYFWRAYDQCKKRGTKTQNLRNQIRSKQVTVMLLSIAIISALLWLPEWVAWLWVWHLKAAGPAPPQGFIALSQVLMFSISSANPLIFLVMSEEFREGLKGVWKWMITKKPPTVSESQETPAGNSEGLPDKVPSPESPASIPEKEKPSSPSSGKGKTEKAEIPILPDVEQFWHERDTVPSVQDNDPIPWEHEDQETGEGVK
TEAD-YAP inh – TEAD-YAP interaction inhibition, primary screen, TEAD-YAP interaction inhibitor project, luminescence, HEK-TIYL cells; TEAD-Gal4/YAP UAS-luciferase luminescence; inhibition, % at 9.12 µM; 640,000 tested, 1.4% active; in the data active means inhibition above about 32%;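 further: 0% = median of test compound wells and 100% = reference inhibitor wells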
The depositor's hits bear a star.

SMILES	FBW7 act	MITF primary	GPR151 activ	TEAD-YAP inh
COc1cccc(N=C/C(C(=O)C(F)(F)F)=C(\O)c2cccs2)c1	0	14	-1	82*
c1ccc(CCNc2nccn3c(-c4ccsc4)cnc23)nc1	-1	-14	-1	50*
Cc1cccc(C(=O)N/N=C/c2ccccc2F)c1	0	-9	0	-9
COc1ccc2cc(CCNC(=O)c3ccccc3)c(=O)[nH]c2c1	0	-11	0	-26
COc1cccc(C(=O)N2CCN(Cc3ccc4ccccc4c3)CC2)c1	0	7	-1	9
Cc1cc(C)cc(Oc2c(C(F)(F)F)oc3c(CN4CCCCC4)c(O)ccc3c2=O)c1	0	14	-2	-3
Cc1ccc2nc(-c3ccccn3)[nH]c2c1	-2	-3	-8	64*
CN(C)CCCNC(=O)/C=C/c1ccc(Br)cc1	0	-5	-2	-2
Cc1ccc(CN2CCN(/N=C/c3ccc(O)c(O)c3)CC2)cc1	-1	55*	1	6
O=C(CN1Cc2ccccc2C1)N1CCCC(c2ncncc2-c2ccncc2)C1 (stereo not given)	3.3*	16	0	4
Clc1cccc(-c2cnc3ccc(NCc4ccccn4)nn23)c1	0	-12	-1	5
CC(C)(Oc1ccc(Cl)cc1)C(=O)Nc1ncc([N+](=O)[O-])s1	0	10	1	36*
O=C1C(=O)N(CCCn2ccnc2)C(c2ccco2)/C1=C(/O)c1ccc(Cl)cc1 (stereo not given)	0	-7	1	0
Cc1n(CC(=O)c2ccc([N+](=O)[O-])cc2)c2ccccc2[n+]1C	0	-9	3	-4
CCOC(=O)Cc1csc(N/N=C\c2ccc(C(F)(F)F)cc2)n1	0	14	-1	61*
CCC(=O)/C=C/n1c(=S)oc2ccccc21	0	-12	1	55*
O=C(O)CC(NC(=O)Cc1ccccc1)c1cccc([N+](=O)[O-])c1 (stereo not given)	0	0	1	11
O=C(NCc1cccc(C(F)(F)F)c1)c1cnc(NCCN2CCOCC2)s1	0	-9	-1	4
O=C(CNc1cccc2ccccc12)N/N=C/c1ccc(O)cc1O	0	14	2	18
COC(=O)C1CCN(Cc2ccc3c(c2)CN(C(=O)Cc2cccc(F)c2)CCO3)CC1	2.1*	18	-1	6
Cc1ccc(Cl)c(OCC(=O)OCC(=O)NC(=O)Nc2ccc3c(c2)OCCO3)c1	0	-2	-1	-25
COc1cccc(OC)c1C(=O)Nc1nc2ccc3sc(C)nc3c2s1	0	12	-1	-8
Cc1ccc(C)c(N2C(=O)CN(S(C)(=O)=O)CC2(C)C(=O)NC2CCCCCC2)c1 (stereo not given)	0	12	0	3
CCOc1cc(CN2CCN(Cc3ccc4c(c3)OCO4)CC2)ccc1OC	0	31	3	3
O=C(N/N=C/c1ccc(O)c(O)c1O)c1cccs1	-1	54*	-3	-44
SMILES	FBW7 act	MITF primary	GPR151 activ	TEAD-YAP inh
CC1CCN(c2ncnc(N)c2[N+](=O)[O-])CC1	0	18	3	28
CC(C)(O)C#Cc1ccc(CN2CCN(Cc3ccc(F)cc3)C(CCO)C2)cc1 (stereo not given)	0	2	-2	12
CC(=O)c1ccc2c(c1)nc(C)n2-c1ccccc1	0	20	0	-24
c1ccc(-c2ccn[nH]2)c(Nc2ccnc(Nc3ccc(N4CCOCC4)cc3)c2)c1	-1	8	0	38*
CCOC(=O)CN1CCN(c2ccc(-c3cccc(OC)c3)cn2)CC1	0	3	0	71*
CCCCc1ccc(C(=O)Nc2cnc3ccccc3c2)cc1	0	6	-2	40*
CCCC(=O)Nc1ccc(Cl)c(NC(=O)COc2ccccc2C)c1	0	-12	1	0
CCOC(=O)N1CCN(S(=O)(=O)c2ccc(C(=O)Nc3nc4ccc5ccccc5c4s3)cc2)CC1	0	-6	0	6
CCCCCCNc1ccc([N+](=O)[O-])cc1[N+](=O)[O-]	0	13	-1	4
COC(=O)c1nn(-c2ccc3c(c2)CCN3C(C)=O)cc1O	0	-2	-10	94*
COC(=O)c1c(-c2ccc(C)c(C)c2)csc1NC(=O)/C=C/C(=O)O	0	-11	1	33*
CCc1ccc2c(c1)[C@H]1OCC[C@H]1[C@@H](c1cccs1)N2	0	17	1	47*
Cc1ccc(C(=O)Nc2sc3c(c2C(N)=O)CCCCC3)o1	0	-3	-4	55*
CC1(C)C(=O)NCCN1C(=O)c1ccc(C(=O)c2ccccc2)cc1	0	-16	-1	39*
Cc1nc(SCc2ccc(Br)cc2)n[nH]1	0	15	0	33*
O=C(Nc1cc([N+](=O)[O-])cc2oc(-c3ccccc3)cc12)c1ccc(F)cc1F	0	16	0	1
Cc1ccc(S(=O)(=O)N/N=C/c2sc3ccccc3c2O)cc1	0	22	-1	51*
O=C(NCc1ccccc1Cl)c1ccc(Cn2c(=S)[nH]c3ccc(Br)cc3c2=O)cc1	0	2	-2	1
COc1ccc(C(=O)Nc2cnc3ccccc3c2)cc1	0	-2	-8	84*
O=C(Nc1cccc([N+](=O)[O-])c1)c1cc2ccccc2cc1O	0	-1	-1	34*
Cc1ccc(S(=O)(=O)Nc2ccc3c(c2)N(C(=O)c2cccs2)CCC3)cc1	0	24	0	50*
CC(C)CNC(=O)CN(c1cccc(Br)c1)S(=O)(=O)c1ccccc1	0	-6	2	-2
CCn1c(=O)/c(=C\C=C2\N(C)c3ccc(-c4ccccc4)cc3C2(C)C)s/c1=C1\C(=O)N(c2ccccc2)N=C1C	0	-5	-1	-13
